From PubChem BioAssay (EPA / NIEHS) come the findings set out here.

Where “and” joins values, the source holds several entries; their conditions need not be identical. Equal values may be shown once. Some structures have more than one record in an assay (separate samples or runs), and their calls can disagree. Calls of active or inactive are those of the source. Rule for the calls: active = hit-call score of the fitted dose curve at least 0.9, where 1 is the maximum; inconclusive = response in the unintended direction; inactive = score below 0.9.

The AC50 is the concentration at which the activity in the assay is half-maximal.

The test system of the assay is rat CYP2B1, gene 24300. Kind of assay: NVS_ADME_rCYP2B1: NovaScreen (NVS) CYP450-related Enzyme Activity (ADME) Assay for rat CYP2B1 (AID 2283117). On the procedure:
NVS_ADME_rCYP2B1 is a biochemical, single-readout assay that uses extracted gene-proteins in a cell-free assay. Measurements were taken 0.75 hour after chemical dosing in a 96-well plate.NVS_ADME_rCYP2B1 is one of one assay component(s) measured or calculated from the NVS_ADME_rCYP2B1 assay. It is designed to make measurements of enzyme activity, a form of enzyme reporter, as detected with fluorescence intensity signals by Fluorescence technology.Data from the assay component NVS_ADME_rCYP2B1 was analyzed into 1 assay endpoint. This assay endpoint, NVS_ADME_rCYP2B1, was analyzed in the positive analysis fitting direction relative to Acetonitrile as the negative control and baseline of activity. Using a type of enzyme reporter, loss-of-signal activity can be used to understand changes in the enzymatic activity as they relate to the gene Cyp2b1. Furthermore, this assay endpoint can be referred to as a primary readout, because this assay has produced multiple assay endpoints where this one serves a enzymatic activity function. To generalize the intended target to other relatable targets, this assay endpoint is annotated to the cyp intended target family, where the subfamily is xenobiotic metabolism.
Binding assays used specific radioligands (tritiated, iodinated) with non-radioactive competitive displacement ligands in agonist or antagonist protocols (as indicated) and various reference compounds and inhibitors to titrate specific binding to receptors and transporters. Most enzyme assays (CYPs, kinases, phosphatases, proteases, HDACs) used recombinant protein and specific substrates (fluorescence mostly, some colorimetric and radioactive) and inhibitors, followed by a biochemical separation of substrate and product. All assays for the biochemical HTS were initially run in duplicate at a single concentration (10 uM for CYP450 assays and 25 uM for all others). Assay-chemical combinations meeting a pre-defined threshold (e.g., 30% inhibition and other criteria defined below) were then run in singleton concentration-response format with maximum concentration of 20 uM for CYPs and 50 uM for all others. Each assay was run with positive and negative controls, and concurrent controls on every plate. The follow-up (secondary) screen tested active chemical-pairs in concentration series, as well as a few additional assays not tested in the primary screen, some selected negative inactives, and several cases re-run in the concentration series for confirmatory purposes.
On to `OC(c1ccc(Cl)cc1)(c1cncnc1)c1ccccc1Cl` (centres undefined), for which the AC50 was 1.17 µM (active).
Still for that read-out and setting: under `CN(C)C(=S)SSC(=S)N(C)C` stands 2.11 µM (active).
The same measure, in the same setting: under `N#CC(CCc1ccc(Cl)cc1)(Cn1cncn1)c1ccccc1` (centres undefined) stands 0.0692 µM (active).
With `CCNc1nc(Cl)nc(NC(C)C)n1`, the compound was called inactive.
Turning to `CCCN(CCC)c1c([N+](=O)[O-])cc(S(N)(=O)=O)cc1[N+](=O)[O-]`, the AC50 was 7.63 µM (active).
On the same count and under the same terms, as for `CC1COC(Cn2cncn2)(c2ccc(Oc3ccc(Cl)cc3)cc2Cl)O1` (centres undefined), the figure is 0.552 µM (active); as for `CCOP(=S)(OCC)SCn1c(=O)oc2cc(Cl)ccc21`, 0.708 µM (active); as for `CCOC(=O)CC(SP(=S)(OC)OC)C(=O)OCC` (centres undefined), 3.83 µM (active).
Regarding `CCCCOC(=O)c1ccccc1C(=O)OCCCC`, the AC50 was 2.31 µM (active) and the result was inactive.
On to `CCON=C(CC)C1=C(O)CC(c2c(C)cc(C)cc2C)CC1=O` (centres undefined), for which the compound was classed as inactive.
As for `CCCC1COC(Cn2cncn2)(c2ccc(Cl)cc2Cl)O1` (centres undefined), the AC50 was 799 nM (active) and 409 nM (active).
As for `COc1ccc(C(c2ccc(OC)cc2)C(Cl)(Cl)Cl)cc1`, the outcome was inactive.
Turning to `O=C(Nc1ccccc1)Nc1ccnc(Cl)c1`, the AC50 is 6.41 µM (active).
